This is a sample that favours compounds with a hit; in the whole collection about 2.8% have one here.
PolyA inhibitor – polyadenylation inhibitors in yeast reporter cells, primary screen, luminescence, S. cerevisiae; S. cerevisiae SKY197-pL101 polyadenylation reporter, beta-gal luminescence; efflux-impaired pdr1/pdr3 knockout yeast; score 100 = 6 SD above DMSO; activity score, % at 12 µM; hit rate 0.02% among 300,000;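 active = lowest replicate activity score at least 50, where 100 means six control SD above control mean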;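 note: yeast exposed to compound for 9 h at 30 °C; higher score means more reporter readthrough which indicates perturbed polyadenylation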
Platelet DG rel – inhibitors of platelet dense granule secretion, primary screen, cell-based, MLPCN, human platelets | human platelet-rich plasma, SFLLRN dense granule ATP release, luminescence | inhibition, %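 (compounds screened at 7.5 µM in platelet-rich plasma)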 | hit rate 0.22% among 300,000;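 active = mean replicate score, as percent of positive control, at or above 50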
pCIP destab – p/CIP-EGFP fusion destabilizers, primary screen, fluorescence, F442A cells; Q05BA5; 16 h; decrease of EGFP signal, % at 10 µM; hit rate 0.01% among 290,000; AID 1984, 2009;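 active = EGFP signal decrease of at least 30% at 10 µM or well 3 SD below plate mean, unless failing retest; inactive = the rest, including hits failing retest or dose response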
Target sequence (Q05BA5 1-1403): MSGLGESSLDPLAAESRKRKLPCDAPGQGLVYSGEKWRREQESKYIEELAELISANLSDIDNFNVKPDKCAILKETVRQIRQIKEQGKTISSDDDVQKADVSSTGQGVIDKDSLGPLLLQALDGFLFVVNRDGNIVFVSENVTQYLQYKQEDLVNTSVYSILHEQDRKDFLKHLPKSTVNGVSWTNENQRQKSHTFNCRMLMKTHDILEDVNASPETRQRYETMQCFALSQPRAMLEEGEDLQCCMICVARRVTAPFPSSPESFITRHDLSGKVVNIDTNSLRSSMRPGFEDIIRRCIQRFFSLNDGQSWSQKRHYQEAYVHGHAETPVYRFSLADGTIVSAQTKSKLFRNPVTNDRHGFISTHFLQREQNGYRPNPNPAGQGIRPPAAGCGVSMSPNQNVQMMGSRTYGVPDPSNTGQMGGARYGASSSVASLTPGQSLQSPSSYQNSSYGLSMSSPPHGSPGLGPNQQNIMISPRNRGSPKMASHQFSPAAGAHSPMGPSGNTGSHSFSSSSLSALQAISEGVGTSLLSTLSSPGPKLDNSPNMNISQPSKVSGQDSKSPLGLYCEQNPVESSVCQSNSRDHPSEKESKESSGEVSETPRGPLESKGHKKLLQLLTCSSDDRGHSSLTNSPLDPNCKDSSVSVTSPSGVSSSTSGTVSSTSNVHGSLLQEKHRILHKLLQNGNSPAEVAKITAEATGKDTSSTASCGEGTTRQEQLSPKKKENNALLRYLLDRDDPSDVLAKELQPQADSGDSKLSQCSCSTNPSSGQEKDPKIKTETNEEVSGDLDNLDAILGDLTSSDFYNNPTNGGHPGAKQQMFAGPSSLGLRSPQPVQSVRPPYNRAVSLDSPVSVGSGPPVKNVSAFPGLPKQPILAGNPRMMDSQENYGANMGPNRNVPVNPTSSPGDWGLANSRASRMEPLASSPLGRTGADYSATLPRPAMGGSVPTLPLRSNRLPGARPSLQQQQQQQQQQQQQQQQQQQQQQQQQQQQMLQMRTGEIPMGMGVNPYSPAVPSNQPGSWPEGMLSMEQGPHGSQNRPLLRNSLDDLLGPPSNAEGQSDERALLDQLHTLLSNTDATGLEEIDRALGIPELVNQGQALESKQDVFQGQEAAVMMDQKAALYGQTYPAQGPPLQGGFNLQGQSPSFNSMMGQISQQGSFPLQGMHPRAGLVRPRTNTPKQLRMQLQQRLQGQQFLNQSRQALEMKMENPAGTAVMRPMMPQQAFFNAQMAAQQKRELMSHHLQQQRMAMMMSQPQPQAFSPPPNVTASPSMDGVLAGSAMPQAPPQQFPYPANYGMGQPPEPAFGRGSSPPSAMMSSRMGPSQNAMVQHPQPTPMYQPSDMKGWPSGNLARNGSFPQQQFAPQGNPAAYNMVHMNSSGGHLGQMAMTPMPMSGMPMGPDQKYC
HIF act – HIF pathway transcriptional activators, primary screen, cell-based, U2OS HRE-luciferase, luminescence | activation, % at 7.5 µM (by protocol) | hit rate 0.32% among 300,000 | U2OS HRE-luciferase reporter; normalized: DMSO 0%, desferrioxamine 100%;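 active = mean activation of at least 10% of the iron chelator positive control signal, with at least half of replicates also reaching 10%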
AHR activator – AHR activators, primary screen, cell-based, luminescence, luciferase reporter, human. Aryl hydrocarbon receptor (Homo sapiens), P35869. AHR-responsive luciferase reporter cells. activation, % at 5 µM. hit rate 2.5% among 320,000. AID 2796, 2010; in the data active = activation above about 47%;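 note: 0% = vehicle wells and 100% = reference agonist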
* hit, by the source's call.

Screening Nc1nc2ccccc2n1C(=O)c1ccccc1 returned PolyA inhibitor -4, Platelet DG rel 32, pCIP destab 2, HIF act -1 and AHR activator 10.
Cc1sc2ncnc(NCC(O)c3ccc([N+](=O)[O-])cc3)c2c1C (centres undefined) was read as PolyA inhibitor -6, Platelet DG rel -1, pCIP destab -16, HIF act 2 and AHR activator -6.
O=C(Nc1cccc(F)c1)c1ccc2c(c1)OCO2 was read as PolyA inhibitor -16, Platelet DG rel 18, pCIP destab -14, HIF act 3 and AHR activator 56*.
CC(=O)Oc1ccc(/C=C/c2nc3ccccc3c(=O)o2)cc1 was read as PolyA inhibitor 7, Platelet DG rel 83*, pCIP destab 0, HIF act -1 and AHR activator 11.
For c1ccc(-n2ncc3c(NCc4ccco4)ncnc32)cc1 the results were PolyA inhibitor -8, Platelet DG rel -5, pCIP destab -13, HIF act 9.5* and AHR activator 6.
Screening CCC(C)Nc1nc(N)c([N+](=O)[O-])c(Nc2ccccc2OC)n1 (centres undefined) returned PolyA inhibitor -57, Platelet DG rel -17, pCIP destab 0, HIF act 0 and AHR activator 69*.
`COc1cc(/C=C(/C(=O)c2cccs2)c2nc3ccccc3[nH]2)ccc1O` gave PolyA inhibitor 0, Platelet DG rel 5, pCIP destab -2, HIF act 3 and AHR activator 57*.
For CN(C)c1ccc(N=Nc2ccccc2Br)cc1 the results were PolyA inhibitor -36, Platelet DG rel 2, pCIP destab 6, HIF act -1 and AHR activator 53*.
Cc1ccc(-n2nc(CC#N)c(C#N)c2N)cc1Cl was read as PolyA inhibitor 7, Platelet DG rel 4, pCIP destab -11, HIF act 0 and AHR activator 68*.
`CCN(CC)C(=O)C(=O)N/N=C/c1ccc(F)cc1` gave PolyA inhibitor 11, Platelet DG rel -6, pCIP destab 0, HIF act 0 and AHR activator 1.
For CC(=O)N1CCc2cc(S(=O)(=O)CCC(=O)NCCc3ccc(Cl)cc3)ccc21 the results were PolyA inhibitor 7, Platelet DG rel -2, pCIP destab -10, HIF act -1 and AHR activator -1.
`CC(=O)C1=C(c2ccccc2)N(C(C)=O)n2c(C)nnc2S1` gave PolyA inhibitor -8, Platelet DG rel 5, pCIP destab -7, HIF act 0 and AHR activator 51*.
For COc1cc(CNc2ncnc3c2[nH]c2ccc(C)cc23)cc(OC)c1 the results were PolyA inhibitor -8, Platelet DG rel -2, pCIP destab 4, HIF act 1 and AHR activator 27.
CCCN(CCC)S(=O)(=O)c1ccc(C(=O)OCCN2C(=O)c3cccc4c(N5CCOCC5)ccc(c34)C2=O)cc1 was read as PolyA inhibitor 20, Platelet DG rel -17, pCIP destab -16, HIF act 0 and AHR activator -1.
For O=C(Cc1ccc([N+](=O)[O-])cc1)Nc1cccc(C(=O)N2CCCCC2)c1 the results were AHR activator -2.
For Cc1ccc(S(=O)(=O)N(C)c2ccc(C(=O)NCc3ccccc3F)cc2)cc1 the results were PolyA inhibitor -7, Platelet DG rel 0, HIF act 2 and AHR activator 11.
`CN=c1sc2ccccc2n1CC(O)c1ccccc1` (centres undefined) gave PolyA inhibitor 11, Platelet DG rel 0, pCIP destab -5, HIF act 0 and AHR activator 63*.
Cc1nn(C)cc1S(=O)(=O)NCc1ccc2c(c1)OCO2 was read as PolyA inhibitor 8, Platelet DG rel -4, pCIP destab -9, HIF act 263* and AHR activator -5.
`Cc1ccc(N(C(=O)CCC(=O)Nc2cc(C)on2)C(C(=O)NC2CCCC2)c2ccccc2)cc1` (centres undefined) gave PolyA inhibitor -1, Platelet DG rel -2, pCIP destab -19, HIF act -1 and AHR activator 4.
CC(C)CN(C)C(=O)CCc1nnc(Cc2cccc(C(F)(F)F)c2)o1 was read as PolyA inhibitor -2, Platelet DG rel -5, pCIP destab 0, HIF act 4 and AHR activator 9.
Cc1nc2c(c(-c3ccccc3)c1C#N)C(=O)c1ccccc1-2 was read as PolyA inhibitor -26, Platelet DG rel 0, pCIP destab -9, HIF act 0 and AHR activator 1.
`CCOc1ccccc1NC(=O)c1cccc2ccccc12` gave PolyA inhibitor 6, Platelet DG rel -1, pCIP destab -4, HIF act 0 and AHR activator 74*.
NC(=O)C1CCCN(Cc2c(C(=O)N3CCc4ccccc4C3)nc3ccc(Cl)cn23)C1 (centres undefined) was read as PolyA inhibitor -16, Platelet DG rel -1, pCIP destab -4, HIF act 11* and AHR activator 4.
Screening C/C(=N\NC(=S)NC(C)C)c1ccccc1 returned PolyA inhibitor -5, Platelet DG rel 17, pCIP destab -3, HIF act 0 and AHR activator 2.
CC(=O)Nc1cccc(NC(=O)CSc2ncc(C(=O)Nc3ccc(F)cc3)c(=O)n2C)c1 was read as PolyA inhibitor 7, Platelet DG rel -1, HIF act -1 and AHR activator 66*.
`COc1ccc(-c2cc(-c3ccccc3O)[nH]n2)cc1OC` gave PolyA inhibitor -13, Platelet DG rel 21, pCIP destab 0, HIF act 5 and AHR activator 10.
For Cc1ccc(Nc2c(-c3ccccn3)nc3cccc(C)n23)cc1 the results were PolyA inhibitor -4, Platelet DG rel 3, pCIP destab 1, HIF act 56* and AHR activator 4.
`CCc1ccc(N2C(=O)Nc3ccccc3C2(O)C(=O)N2CCN(c3ccccn3)CC2)cc1` (centres undefined) gave PolyA inhibitor 10, Platelet DG rel 3, pCIP destab 6, HIF act 0 and AHR activator 3.
`Cn1c(=NC(=O)C2=NNC(=O)CC2)sc2ccccc21` gave PolyA inhibitor 1, Platelet DG rel -3, pCIP destab -1, HIF act 2 and AHR activator 2.
CCOc1ccc(S(=O)(=O)/N=C(/Nc2ccc(C)c(S(=O)(=O)N3CCOCC3)c2)c2ccccc2)cc1 was read as AHR activator 2.
`Cc1nonc1C(=O)N/N=C/c1cccc(O)c1` gave PolyA inhibitor 11, Platelet DG rel 57*, pCIP destab -2, HIF act 0 and AHR activator 15.
COc1cc(C2NC(=O)CCC2[N+](=O)[O-])c(OC)cc1Br (centres undefined) was read as PolyA inhibitor 32, Platelet DG rel 1, pCIP destab 0, HIF act -9 and AHR activator 0.

High-throughput results as filed in PubChem BioAssay.
